# Results as given in paper PMC7862700, “An all-to-all approach to the identification of sequence-specific readers for epigenetic DNA modifications on cytosine”.
# Tests used:
# Test in all cases: DAPPL (digital affinity profiling via proximity ligation, sequencing); 10 mM Tris-HCl pH 7.5, 50 mM NaCl, 1 mM DTT, 4% glycerol, room temperature, 30 min; GST-TFs on glutathione beads, 16-mer random dsDNA library, 0.1% formaldehyde crosslink after washing; high values mean tight binding
# Settings in all cases: protein: recombinant; tags: N-terminal GST; dsDNA, one strand shown
# [1] = target: T1, FLI1 (Homo sapiens, UniProt Q01543 1-452)
# T1 sequence: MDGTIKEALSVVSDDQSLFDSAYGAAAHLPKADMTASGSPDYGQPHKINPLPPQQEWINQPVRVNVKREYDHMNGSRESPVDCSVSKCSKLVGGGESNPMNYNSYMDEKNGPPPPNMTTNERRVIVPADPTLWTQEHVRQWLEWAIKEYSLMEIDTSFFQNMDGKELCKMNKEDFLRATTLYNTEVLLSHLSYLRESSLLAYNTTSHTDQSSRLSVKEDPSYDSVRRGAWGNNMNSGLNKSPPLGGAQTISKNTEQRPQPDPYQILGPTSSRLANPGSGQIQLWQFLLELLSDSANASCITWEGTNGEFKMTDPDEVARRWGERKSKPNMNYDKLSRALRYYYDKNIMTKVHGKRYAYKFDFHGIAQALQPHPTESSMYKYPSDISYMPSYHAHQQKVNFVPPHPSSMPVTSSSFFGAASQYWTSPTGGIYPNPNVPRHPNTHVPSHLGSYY
# Procedure, shortened: (§1)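 Yeast served to express human transcription factors as GST fusions, which were then captured on glutathione beads and labelled with DNA barcodes. Pooled with a tag-only sample, they were incubated with 200 nmole of a 16-mer random double-stranded DNA library for 30 min at room temperature in Tris/NaCl/DTT/glycerol buffer, washed, crosslinked with 0.1% formaldehyde, ligated by proximity, amplified by PCR and sequenced. Dividing each hexamer's read frequency for a factor by its frequency for the tag-only sample gives the binding signal.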
# [2] = target: T2, ELK1 (Homo sapiens, UniProt P19419 1-428)
# T2 sequence: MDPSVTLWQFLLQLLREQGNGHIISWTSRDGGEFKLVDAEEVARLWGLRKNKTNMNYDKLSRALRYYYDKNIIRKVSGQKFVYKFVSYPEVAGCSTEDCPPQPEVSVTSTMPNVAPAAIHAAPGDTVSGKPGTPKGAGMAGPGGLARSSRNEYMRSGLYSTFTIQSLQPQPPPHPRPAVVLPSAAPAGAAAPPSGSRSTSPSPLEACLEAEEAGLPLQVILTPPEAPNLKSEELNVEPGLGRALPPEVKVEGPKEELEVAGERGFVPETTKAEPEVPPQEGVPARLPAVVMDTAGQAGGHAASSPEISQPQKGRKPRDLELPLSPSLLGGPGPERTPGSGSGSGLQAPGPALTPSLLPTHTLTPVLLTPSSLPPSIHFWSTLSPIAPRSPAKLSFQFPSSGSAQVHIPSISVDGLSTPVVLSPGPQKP
# Procedure, shortened: as §1
# [3] = target: T3, GABPA (Homo sapiens, UniProt Q06546 1-454)
# T3 sequence: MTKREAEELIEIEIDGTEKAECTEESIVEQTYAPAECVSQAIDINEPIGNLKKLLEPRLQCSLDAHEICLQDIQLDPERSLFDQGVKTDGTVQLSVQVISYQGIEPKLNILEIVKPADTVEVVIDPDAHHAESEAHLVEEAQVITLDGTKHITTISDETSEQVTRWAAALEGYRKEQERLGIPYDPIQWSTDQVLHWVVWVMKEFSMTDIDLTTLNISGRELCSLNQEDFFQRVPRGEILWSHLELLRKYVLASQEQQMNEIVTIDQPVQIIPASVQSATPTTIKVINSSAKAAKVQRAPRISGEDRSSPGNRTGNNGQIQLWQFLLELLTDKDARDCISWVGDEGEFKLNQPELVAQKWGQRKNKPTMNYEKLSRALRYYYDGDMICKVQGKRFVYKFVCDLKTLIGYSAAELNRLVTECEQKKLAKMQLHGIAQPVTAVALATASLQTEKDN
# Procedure, shortened: as §1
# [4] = target: ELF1 (Homo sapiens, UniProt P32519 1-619)
# Procedure, shortened: as §1
# [5] = target: T4, EHF (Homo sapiens, UniProt Q9NZC4 1-300)
# T4 sequence: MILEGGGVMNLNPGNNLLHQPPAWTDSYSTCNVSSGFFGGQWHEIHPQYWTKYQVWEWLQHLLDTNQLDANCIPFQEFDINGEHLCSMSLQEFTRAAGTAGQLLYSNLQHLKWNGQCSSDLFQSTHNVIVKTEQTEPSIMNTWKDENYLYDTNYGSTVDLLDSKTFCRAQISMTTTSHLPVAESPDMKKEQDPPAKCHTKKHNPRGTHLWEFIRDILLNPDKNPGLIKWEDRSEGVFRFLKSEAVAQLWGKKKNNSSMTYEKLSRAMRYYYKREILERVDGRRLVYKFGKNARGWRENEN
# Procedure, shortened: as §1
# [6] = target: T5, ELK3 (Homo sapiens, UniProt P41970 1-407)
# T5 sequence: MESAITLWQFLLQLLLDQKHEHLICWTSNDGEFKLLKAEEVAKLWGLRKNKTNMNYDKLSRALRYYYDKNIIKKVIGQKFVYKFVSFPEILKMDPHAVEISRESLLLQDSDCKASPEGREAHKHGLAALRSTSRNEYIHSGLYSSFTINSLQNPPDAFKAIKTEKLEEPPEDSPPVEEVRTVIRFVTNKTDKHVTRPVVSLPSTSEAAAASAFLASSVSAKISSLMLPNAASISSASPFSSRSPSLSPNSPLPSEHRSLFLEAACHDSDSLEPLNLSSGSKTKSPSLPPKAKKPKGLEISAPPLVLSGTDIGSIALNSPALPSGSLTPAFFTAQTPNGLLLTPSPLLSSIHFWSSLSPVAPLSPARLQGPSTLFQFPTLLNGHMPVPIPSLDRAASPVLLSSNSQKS
# Procedure, shortened: as §1
# [7] = target: T6, SPIC (Homo sapiens, UniProt Q8N5J4 1-248)
# T6 sequence: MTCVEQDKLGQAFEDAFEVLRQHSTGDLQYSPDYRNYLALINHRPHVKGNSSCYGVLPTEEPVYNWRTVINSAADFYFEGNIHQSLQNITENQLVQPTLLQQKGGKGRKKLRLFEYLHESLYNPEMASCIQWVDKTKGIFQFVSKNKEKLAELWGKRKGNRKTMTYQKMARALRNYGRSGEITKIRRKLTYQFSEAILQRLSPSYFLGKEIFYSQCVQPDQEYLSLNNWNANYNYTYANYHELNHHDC
# Procedure, shortened: as §1
# [8] = target: ELF4 (Homo sapiens, UniProt Q99607 1-663)
# Procedure, shortened: as §1
# [9] = target: T7, ELK4 (Homo sapiens, UniProt P28324-2 1-405)
# T7 sequence: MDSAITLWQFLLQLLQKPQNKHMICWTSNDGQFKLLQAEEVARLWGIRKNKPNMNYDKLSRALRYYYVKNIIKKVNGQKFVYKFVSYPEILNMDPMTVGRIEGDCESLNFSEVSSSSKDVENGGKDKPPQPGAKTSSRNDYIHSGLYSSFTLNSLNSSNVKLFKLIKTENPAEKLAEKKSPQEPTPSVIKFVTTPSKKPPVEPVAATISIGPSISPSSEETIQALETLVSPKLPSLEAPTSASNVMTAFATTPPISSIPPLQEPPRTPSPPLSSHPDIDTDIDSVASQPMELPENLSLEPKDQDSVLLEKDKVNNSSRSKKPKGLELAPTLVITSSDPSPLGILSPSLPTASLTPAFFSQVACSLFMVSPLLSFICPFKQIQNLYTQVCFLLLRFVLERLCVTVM
# Procedure, shortened: as §1
# [10] = target: T8, ETV2 (Homo sapiens, UniProt O00321 1-342)
# T8 sequence: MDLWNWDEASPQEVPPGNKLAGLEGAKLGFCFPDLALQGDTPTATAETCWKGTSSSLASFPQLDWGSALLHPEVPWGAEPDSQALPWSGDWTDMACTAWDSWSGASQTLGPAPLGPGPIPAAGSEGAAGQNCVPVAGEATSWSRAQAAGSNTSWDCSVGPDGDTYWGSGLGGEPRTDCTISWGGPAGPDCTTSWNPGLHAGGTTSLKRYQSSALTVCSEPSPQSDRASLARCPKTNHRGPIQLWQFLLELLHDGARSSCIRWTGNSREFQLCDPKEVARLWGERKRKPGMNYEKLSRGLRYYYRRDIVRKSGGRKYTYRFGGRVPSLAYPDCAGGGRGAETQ
# Procedure, shortened: as §1
# [11] = target: T9, ELF3 (Homo sapiens, UniProt P78545 1-371)
# T9 sequence: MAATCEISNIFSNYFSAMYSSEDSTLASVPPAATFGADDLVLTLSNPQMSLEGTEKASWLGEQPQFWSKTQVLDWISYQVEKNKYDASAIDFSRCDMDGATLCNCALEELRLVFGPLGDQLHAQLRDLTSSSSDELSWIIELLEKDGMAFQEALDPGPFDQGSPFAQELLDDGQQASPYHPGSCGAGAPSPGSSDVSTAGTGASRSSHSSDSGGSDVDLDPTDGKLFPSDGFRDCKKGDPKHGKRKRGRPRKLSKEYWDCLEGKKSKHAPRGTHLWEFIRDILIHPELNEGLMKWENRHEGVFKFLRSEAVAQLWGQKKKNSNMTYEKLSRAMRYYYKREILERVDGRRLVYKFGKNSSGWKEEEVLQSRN
# Procedure, shortened: as §1
# [12] = target: T10, ETV3L (Homo sapiens, UniProt Q6ZN32 1-361)
# T10 sequence: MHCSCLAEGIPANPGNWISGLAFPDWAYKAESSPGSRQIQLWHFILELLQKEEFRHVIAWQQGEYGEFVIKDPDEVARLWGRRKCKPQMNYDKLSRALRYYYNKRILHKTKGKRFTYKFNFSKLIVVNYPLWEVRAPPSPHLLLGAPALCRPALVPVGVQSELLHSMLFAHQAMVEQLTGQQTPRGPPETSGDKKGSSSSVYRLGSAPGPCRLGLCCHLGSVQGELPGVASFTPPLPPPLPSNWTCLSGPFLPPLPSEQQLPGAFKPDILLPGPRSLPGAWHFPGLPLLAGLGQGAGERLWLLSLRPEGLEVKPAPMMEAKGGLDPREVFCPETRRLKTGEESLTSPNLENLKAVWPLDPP
# Procedure, shortened: as §1
# [13] = target: T11, ETS2 (Homo sapiens, UniProt P15036 1-469)
# T11 sequence: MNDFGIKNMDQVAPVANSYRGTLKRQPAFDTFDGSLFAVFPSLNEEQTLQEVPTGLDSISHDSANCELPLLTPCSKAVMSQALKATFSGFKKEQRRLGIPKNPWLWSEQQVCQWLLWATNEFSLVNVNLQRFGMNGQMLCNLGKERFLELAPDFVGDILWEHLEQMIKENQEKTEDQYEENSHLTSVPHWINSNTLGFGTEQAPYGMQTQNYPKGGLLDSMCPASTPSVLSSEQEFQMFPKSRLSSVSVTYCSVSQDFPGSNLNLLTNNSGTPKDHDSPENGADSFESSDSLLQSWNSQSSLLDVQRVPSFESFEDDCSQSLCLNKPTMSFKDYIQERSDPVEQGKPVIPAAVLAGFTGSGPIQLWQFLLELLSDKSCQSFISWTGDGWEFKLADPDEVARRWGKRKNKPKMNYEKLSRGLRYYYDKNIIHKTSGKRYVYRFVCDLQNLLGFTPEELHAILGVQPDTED
# Procedure, shortened: as §1
# [14] = target: T12, ETV7 (Homo sapiens, UniProt Q9Y603 1-341)
# T12 sequence: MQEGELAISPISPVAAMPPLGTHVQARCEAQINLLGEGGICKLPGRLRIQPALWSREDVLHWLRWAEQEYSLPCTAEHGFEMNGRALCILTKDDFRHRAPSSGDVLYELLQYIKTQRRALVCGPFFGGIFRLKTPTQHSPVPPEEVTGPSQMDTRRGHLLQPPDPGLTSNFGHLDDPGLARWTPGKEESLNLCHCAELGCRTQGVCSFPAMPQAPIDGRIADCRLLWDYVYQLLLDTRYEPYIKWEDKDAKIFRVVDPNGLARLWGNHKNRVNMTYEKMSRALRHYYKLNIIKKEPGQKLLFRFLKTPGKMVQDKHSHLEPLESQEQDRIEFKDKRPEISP
# Procedure, shortened: as §1
# [15] = target: T13, ETV3 (Homo sapiens, UniProt P41162-2 1-143)
# T13 sequence: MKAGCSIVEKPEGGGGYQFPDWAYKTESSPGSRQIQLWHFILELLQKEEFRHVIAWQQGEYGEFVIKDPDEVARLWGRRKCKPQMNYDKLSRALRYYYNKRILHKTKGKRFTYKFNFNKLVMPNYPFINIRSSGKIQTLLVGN
# Procedure, shortened: as §1
# [16] = target: ETV6 (Homo sapiens, UniProt P41212 1-452)
# Procedure, shortened: as §1
# ELF4, sequence (Q99607 whole entry): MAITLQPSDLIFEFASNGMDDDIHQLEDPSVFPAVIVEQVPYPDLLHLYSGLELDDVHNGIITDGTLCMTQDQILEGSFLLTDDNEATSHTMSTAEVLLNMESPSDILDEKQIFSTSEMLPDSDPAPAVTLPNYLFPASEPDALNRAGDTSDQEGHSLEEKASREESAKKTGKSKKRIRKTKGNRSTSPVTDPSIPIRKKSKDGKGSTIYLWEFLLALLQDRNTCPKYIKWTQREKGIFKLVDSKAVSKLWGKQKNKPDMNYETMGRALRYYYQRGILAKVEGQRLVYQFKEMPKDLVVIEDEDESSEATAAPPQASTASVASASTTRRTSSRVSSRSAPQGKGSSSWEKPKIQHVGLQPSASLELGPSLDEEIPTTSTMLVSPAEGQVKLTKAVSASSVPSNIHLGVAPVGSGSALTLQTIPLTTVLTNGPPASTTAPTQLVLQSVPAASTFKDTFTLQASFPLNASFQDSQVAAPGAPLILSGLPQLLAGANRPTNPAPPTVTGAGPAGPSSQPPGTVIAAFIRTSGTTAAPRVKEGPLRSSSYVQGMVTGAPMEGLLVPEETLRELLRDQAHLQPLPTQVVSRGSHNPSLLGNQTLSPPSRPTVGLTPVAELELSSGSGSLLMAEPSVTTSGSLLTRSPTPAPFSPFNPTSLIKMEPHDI
# ELF1, sequence (P32519 whole entry): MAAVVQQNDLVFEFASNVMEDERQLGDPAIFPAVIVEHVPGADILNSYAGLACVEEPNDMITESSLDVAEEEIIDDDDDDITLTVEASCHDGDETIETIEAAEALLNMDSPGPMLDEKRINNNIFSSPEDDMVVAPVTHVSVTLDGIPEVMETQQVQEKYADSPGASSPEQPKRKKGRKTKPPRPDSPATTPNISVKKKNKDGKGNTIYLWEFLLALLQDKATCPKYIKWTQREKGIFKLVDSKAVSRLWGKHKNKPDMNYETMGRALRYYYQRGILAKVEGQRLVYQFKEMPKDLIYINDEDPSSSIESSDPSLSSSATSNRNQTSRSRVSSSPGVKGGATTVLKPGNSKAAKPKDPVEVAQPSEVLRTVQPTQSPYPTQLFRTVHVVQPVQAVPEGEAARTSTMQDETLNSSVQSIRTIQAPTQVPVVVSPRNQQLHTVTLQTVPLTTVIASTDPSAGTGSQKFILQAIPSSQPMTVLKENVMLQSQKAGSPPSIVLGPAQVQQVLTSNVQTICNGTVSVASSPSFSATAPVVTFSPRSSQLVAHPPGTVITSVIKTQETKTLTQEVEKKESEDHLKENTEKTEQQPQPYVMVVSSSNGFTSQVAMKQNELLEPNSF
# ETV6, sequence (P41212 whole entry): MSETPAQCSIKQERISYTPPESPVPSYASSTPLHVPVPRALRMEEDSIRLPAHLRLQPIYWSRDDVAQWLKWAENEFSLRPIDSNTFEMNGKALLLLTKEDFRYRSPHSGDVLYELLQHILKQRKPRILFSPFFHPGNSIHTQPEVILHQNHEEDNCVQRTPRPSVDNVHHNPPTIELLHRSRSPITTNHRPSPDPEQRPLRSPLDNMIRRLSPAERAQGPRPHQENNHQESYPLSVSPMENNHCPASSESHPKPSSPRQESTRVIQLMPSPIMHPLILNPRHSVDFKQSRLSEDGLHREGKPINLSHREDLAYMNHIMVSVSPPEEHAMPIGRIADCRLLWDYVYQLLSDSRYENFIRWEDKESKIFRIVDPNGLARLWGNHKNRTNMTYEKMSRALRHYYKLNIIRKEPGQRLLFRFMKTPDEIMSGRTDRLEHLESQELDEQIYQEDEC
sequence,measurement,setting,value
ATAAGT,binding signal,[1],"1.08 fold enrichment (6-mer frequency, TF over GST control)"
same,binding signal,[2],"1.05 fold enrichment (6-mer frequency, TF over GST control)"
same,binding signal,[3],"1.07 fold enrichment (6-mer frequency, TF over GST control)"
same,binding signal,[4],"1.08 fold enrichment (6-mer frequency, TF over GST control)"
same,binding signal,[5],"1.04 fold enrichment (6-mer frequency, TF over GST control)"
same,binding signal,[6],"1.09 fold enrichment (6-mer frequency, TF over GST control)"
same,binding signal,[7],"1.02 fold enrichment (6-mer frequency, TF over GST control)"
same,binding signal,[8],"1.1 fold enrichment (6-mer frequency, TF over GST control)"
same,binding signal,[9],"1.06 fold enrichment (6-mer frequency, TF over GST control)"
same,binding signal,[10],"1.05 fold enrichment (6-mer frequency, TF over GST control)"
same,binding signal,[11],"1.09 fold enrichment (6-mer frequency, TF over GST control)"
same,binding signal,[12],"1.05 fold enrichment (6-mer frequency, TF over GST control)"
same,binding signal,[13],"1.06 fold enrichment (6-mer frequency, TF over GST control)"
same,binding signal,[14],"1.05 fold enrichment (6-mer frequency, TF over GST control)"
same,binding signal,[15],"1.03 fold enrichment (6-mer frequency, TF over GST control)"
same,binding signal,[16],"1.06 fold enrichment (6-mer frequency, TF over GST control)"
